Common to all, as to assay: NCI-60 one-dose screen, 48 h (100 = growth as untreated, 0 = no growth, -100 = all killed)
For assay [1], the system named is SR leukemia. To be noted: 10 µM unless noted.
In assay [2] the test system is RPMI-8226 leukemia. The conditions noted are these: 10 µM unless noted.
The test system of assay [3] is OVCAR-8 ovarian. The conditions noted are these: 10 µM unless noted.
The test system of assay [4] is OVCAR-5 ovarian. The conditions noted are these: 10 µM unless noted.
For assay [5], the system named is OVCAR-4 ovarian. To be noted: 10 µM unless noted.
In assay [6] the test system is SK-OV-3 ovarian. To be noted: 10 µM unless noted.
In assay [7] the test system is IGROV1 ovarian. To be noted: 10 µM unless noted.
Assay [8] relates to OVCAR-3 ovarian. To be noted: 10 µM unless noted.
In assay [9] the test system is HS 578T breast. The conditions noted are these: 10 µM.
Assay [10] concerns NCI/ADR-RES ovarian. The conditions noted are these: 10 µM unless noted.
Assay [11] has as its system T-47D breast. To be noted: 10 µM unless noted.
For assay [12], the system named is BT-549 breast. The conditions noted are these: 10 µM unless noted.
For assay [13], the system named is MDA-MB-435 melanoma. The conditions noted are these: 10 µM unless noted.
The subject of assay [14] is SW-620 colon. To be noted: 10 µM unless noted.
The test system of assay [15] is MCF7 breast. The conditions noted are these: 10 µM unless noted.
Assay [16] concerns HCT-116 colon. The conditions noted are these: 10 µM unless noted.
The subject of assay [17] is KM12 colon. The conditions noted are these: 10 µM unless noted.
Assay [18] has as its system HCC-2998 colon. The conditions noted are these: 10 µM unless noted.

Compounds without any hit were thinned out: in the full panel of roughly 83,000, 20% have a hit.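 Plates (96-well) were seeded with cells, treated with compound at one concentration, and incubated for 48 hours before percent growth was determined.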 Unmarked numbers belong to inactive results. Active and inactive are the calls of the source. Rule for the calls: active = growth percent below 10; inactive = the rest.

As to `Oc1ccc(Nc2ncnc3c2sc2ncccc23)cc1`, the growth is 7.62% (active) in assay [1]; 31.9% in assay [2]; 7.28% (active) in assay [3]; 65% in assay [4]; 84.3% in assay [5]; 30.3% in assay [6]. The growth is 52.3% in [7]; 55.8% in [8]; 82.7% in assay [9]; 15.6% in assay [10]; 51% in assay [11]; 47.3% in assay [12]. The growth was 36.5% in [13]; 44.1% in [14]; 18.8% in [15]; 27.5% in [16]; 50.6% in assay [17].

Take `C/C(=N\OC(=O)Nc1cccc(Cl)c1)c1ccccc1`: the growth was 74% in [1]; 95.8% in assay [2]; 104% in [3]; 91% in assay [4]; 94.7% in [5]; 108% in assay [6]. The growth was 115% in assay [7]; 113% in [8]; 86.4% in assay [9]; 108% in [10]; 95.9% in [11]; 105% in [12]. Also, the growth was 93.1% in assay [13], 95.3% in assay [14], 103% in assay [16] and 109% in assay [17].

In the case of `CC(CN1CCN(CCOCCO)CC1)CN1c2ccccc2Sc2ccc(Cl)cc21` (stereo not given), the growth in assay [1] was -2.53% (active); in assay [2], 60%; in assay [3], 97.2%; in assay [4], 71.7%; in assay [5] it was 75.7%; in assay [6] it was 90.4%. The growth in [7] is 60.1%; in [8], 67%; in assay [9], 60.6%; in [10] it was 68.7%; in assay [11], 62.7%; in assay [12], 79.1%. Moreover, the growth in assay [13] is 22.4%; in assay [14] it was 63.6%; in [16], 37.5%; in assay [18], 39.5%; in [17], 28%.

As for `O=C1OCC2=C1C(c1cccc(Br)c1)c1cc3c(cc1N2CCO)OCCO3` (stereo not given), the growth in assay [1] was 29.8%; in assay [2] it was 21.4%; in assay [3] it was 9.03% (active); in assay [4], 39.5%; in assay [5] it was 53.4%; in [6], 32.3%. Moreover, the growth was 18.3% in assay [7]; -61.5% (active) in assay [8]; 8.74% (active) in assay [9]; 8.43% (active) in [10]; 76.9% in assay [11]; 21.4% in assay [12]. Besides, the growth was -40.4% (active) in [13]; 21.3% in [14]; 18.2% in assay [15]; 6.29% (active) in assay [16]; -33.9% (active) in [17].

In the case of `COc1cc2cc(C(=O)Nc3ccccc3)c(N)nc2cc1OC`, the growth in assay [1] was -35.8% (active); in assay [2], -21.2% (active); in [3], -44.8% (active); in [4], 73%; in [5], 22.3%; in assay [6] it was 23%. The growth in [7] is -11.7% (active); in assay [8], 27.8%; in [9], 36.2%; in [10] it was -29.1% (active); in assay [11] it was -28% (active); in [12] it was 69.9%. Moreover, the growth in [13] is -84.2% (active); in assay [14], -68% (active); in [15], -88.4% (active); in assay [18] it was -83.4% (active); in [17] it was -52% (active).

Consider `CC(C)OC(=O)c1ccc([N+](=O)[O-])cc1`, for which the growth is 102% in assay [1]; 98.5% in assay [2]; 108% in assay [3]; 112% in assay [4]; 111% in assay [5]; 107% in assay [6]. Further, the growth was 119% in assay [7]; 117% in [8]; 112% in assay [9]; 104% in [10]; 108% in [11]; 113% in assay [12]. For the same compound, the growth was 125% in assay [13]; 109% in [14]; 117% in assay [15]; 113% in assay [18]; 113% in assay [17].

`Oc1[nH]c2ccccc2c1/C=c1/ccc2c(c1)N=C(c1ccc(C(F)(F)F)cc1)N=2`: the growth in assay [1] is 12.1%; in assay [2] it was 35.6%; in assay [3], 70.5%; in assay [4], 72.3%; in assay [5], 69.1%; in [6], 82.7%. For the same compound, the growth is 41.3% in assay [7]; 25.8% in assay [8]; 49.1% in [9]; 69.1% in assay [10]; 35.1% in [11]; 43.3% in [12]. For the same compound, the growth is 32.5% in assay [13]; 63.7% in [14]; 37% in assay [15]; 61.4% in assay [18]; 31.6% in assay [17].

Take `COc1ccc2c(c1)CCCC21C(=O)Nc2ccccc21` (stereo not given): the growth is 80.5% in assay [1]; 96.9% in assay [2]; 95.5% in [3]; 106% in assay [4]; 98.8% in [5]; 100% in assay [6]. Moreover, the growth was 102% in assay [7]; 69.6% in assay [8]; 107% in assay [9]; 104% in [10]; 85.2% in assay [11]; 101% in assay [12]. Also, the growth in [13] is 101%; in [15], 95.7%; in assay [16] it was 102%; in [18], 112%; in assay [17], 97.5%.

These data come from PubChem BioAssay (NCI).
